Data as given in PubChem BioAssay (NCATS).
Values without a mark were called inactive. Entries that show only a call come without a potency. Active and inactive are the calls of the source. The call rests on the fitted dose curve; in most records, active means well fitted inhibition curve with a large enough effect; inconclusive means small, poorly fitted or top-dose-only effect; inactive means flat fitted curve, though single readings scatter. *1 amine or outer side, *2 acyl side, *3 side chain or, on linkers, in order; H or OH if unused. Where a SMILES comes first, the peptide text is derived from it. Bridges are numbered along the chain shown (N, C = ends). [ ]: non-standard residue; d: D form. The star is where a group is joined. ξ: configuration not given here. ξhTyr(3S-OH,4S-OH,3'-OSO3H) = NC(C(=O)O)[C@H](O)[C@@H](O)c1ccc(O)c(OS(=O)(=O)O)c1; Orn(4R-OH,5R-OH) = O=C([C@H](C[C@@H](O)[C@@H](O)N[*:3])N[*:1])[*:2]; X2 = CCCCCOc1ccc(-c2cc(-c3ccc(C(=O)*)cc3)no2)cc1; X3 = C[C@H]1CN([*:1])C(C(=O)[*:2])[C@H]1O; ξGln(3R-OH) = NC(=O)C[C@@H](O)C(N)C(=O)O; ξPro(4R-OH) = O=C(O)C1C[C@@H](O)CN1; ξThr(3R) = C[C@@H](O)C(N)C(=O)O

Each molecule was assayed on Nanoluciferase (engineered Oplophorus gracilirostris luciferase) (assay: Primary Nanoluciferase (NLuc) qHTS assay for identification of artifact compounds. (AID 1845222)). Details: NLuc-conditioned medium, Nano-Glo luminescence, 5 min; series mostly up to 54.1 µM.
Procedure, shortened: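 Luminescence read-out of secreted NLuc in S16 cell conditioned medium (1:55); compounds tested with 15 min RT preincubation, then Nano-Glo substrate 1:100, 5 min. % inhibition vs no-enzyme and DMSO controls, 4-parameter Hill fit.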
With COc1ccc(C(=O)CC(=O)O)c2c1C=CC(C)(C)O2 the Potency was “inactive”.
In the case of C[C@@H]1O[C@@H](O[C@H]2[C@H](O)[C@@H](O)[C@H](OC(=O)[C@]34CCC(C)(C)C[C@H]3C3=CCC5[C@@]6(C)CC[C@H](O[C@@H]7O[C@H](C(=O)O)[C@@H](O)[C@H](O)[C@H]7O)C(C)(C)C6CC[C@@]5(C)[C@]3(C)CC4)O[C@@H]2CO)[C@H](O)[C@H](O)[C@H]1O (stereo partly specified), the activity, negative = inhibition is reported as -3.67% [at 11.6 µM].
In the case of CC(=O)NC1CC(=O)C23C(=O)NC(Cc4c[nH]c5ccccc45)C2C(C)=C(C)C(O)C3/C=C/CC(C)/C=C(/C)C(O)C1O (stereo unspecified), the Potency is reported as “inactive”.
With COC(=O)C1=COC(OC2OC(CO)C(O)C(O)C2O)C2C(C)C(OC(=O)/C=C/c3ccc(O)cc3)C(O)C12 (stereo unspecified) the Potency was “inactive”.
For CC1=C(C)C(=O)OC(C(C)C2C(O)CC3C4C5OC5C5(O)CC(OC6OC(CO)C(OC7OC(C)C(O)C(O)C7O)C(O)C6O)CC(O)C5(C)C4CCC32C)C1 (stereo unspecified), the Potency was “inactive”.
CC(=O)NC(Cc1ccccc1)C(=O)NC(C(=O)O)C(C)C (stereo not drawn) (Ac-Phe-Val-OH; configuration not given here) was tested, and the Potency was “inactive”.
For CC1CC2(O)OC(=O)C3=C2C(CCC3)[C@@]12C[C@@H](c1ccoc1)OC2=O (stereo partly specified), the Potency was “inactive”.
C[C@H]1[C@H](C)CC[C@]2(C(=O)OC3OC(CO)C(O)C(O)C3O)CC[C@]3(C(=O)O)C(=CCC4[C@@]5(C)CC[C@H](O[C@@H]6O[C@@H](C)[C@H](OC7OC(CO)C(O)C(O)C7O)[C@@H](O)[C@H]6O)C(C)(C)C5CC[C@]43C)[C@H]12 (stereo partly specified) gave an activity, negative = inhibition of 1.44% [at 11.6 µM].
C/C(=C\C(=O)C[C@@]12C(=O)O[C@]3(C)CC[C@H]1C[C@H]23)C(N)=O was tested, and the Potency was “inactive”.
COc1cc([C@@H](O[C@@H]2O[C@H](CO)[C@@H](O)[C@H](O)[C@H]2O)[C@@H]2CO[C@H](c3ccc(O)c(OC)c3)[C@H]2CO)ccc1O was tested, and the Potency was “inactive”.
In the case of CC1(C)CC[C@]2(C(=O)O[C@@H]3O[C@H](CO)[C@@H](O)[C@H](O)[C@H]3O)CC[C@]3(C)C(=CCC4[C@@]5(C)CC[C@H](O[C@@H]6O[C@H](C(=O)O)[C@@H](O)[C@H](O)[C@H]6OC6OC(CO)C(O)C(O)C6O)C(C)(C)C5CC[C@]43C)[C@@H]2C1 (stereo partly specified), the activity, negative = inhibition is reported as 0.31% [at 11.6 µM].
CC1(C)CC[C@]2(C(=O)O[C@@H]3O[C@H](CO[C@@H]4O[C@H](CO)[C@@H](O)[C@H](O)[C@H]4O)[C@@H](O)[C@H](O[C@@H]4O[C@H](CO)[C@@H](O)[C@H](O)[C@H]4O)[C@H]3O)CC[C@]3(C)C(=CCC4[C@@]5(C)CC[C@H](O[C@@H]6OC[C@@H](O)[C@H](O)[C@H]6O)[C@@](C)(C(=O)O)C5CC[C@]43C)[C@@H]2C1 (stereo partly specified) showed an activity, negative = inhibition of 1.63% [at 11.6 µM].
COC1CC(O[C@H]2CC[C@@]3(C)C(=CC[C@]4(O)C3[C@H](O)[C@@H](O)[C@]3(C)[C@@H]([C@H](C)O)CC[C@@]34O)C2)OC(C)C1OC1CC(OC)C(OC2CC(OC)C(OC3OC(C)C(OC4OC(CO)C(O)C(O)C4O)C(OC)C3O)C(C)O2)C(C)O1 (stereo partly specified) was tested, and the activity, negative = inhibition was 0% [at 11.6 µM].
For CCCCCOc1ccc(-c2cc(-c3ccc(C(=O)N[C@H]4C[C@@H](O)[C@@H](O)NC(=O)C5[C@@H](O)[C@@H](C)CN5C(=O)C([C@H](O)CC(N)=O)NC(=O)C([C@H](O)[C@@H](O)c5ccc(O)c(OS(=O)(=O)O)c5)NC(=O)C5C[C@@H](O)CN5C(=O)C([C@@H](C)O)NC4=O)cc3)no2)cc1 (stereo partly drawn) (X2-[Orn(4R-OH,5R-OH)][ξThr(3R)][ξPro(4R-OH)][ξhTyr(3S-OH,4S-OH,3'-OSO3H)][ξGln(3R-OH)][X3]; lactam 1-C), the Potency was “inactive”.
In the case of C/C=C/C=C/C1=C2C(=O)C3(C)C4C(C(=O)CC(O)/C=C/C)=C(O1)C1(C)C2C2(C)OC1(O)C4(C)OC23O (stereo unspecified), the Potency is reported as “inactive”.
C=CC1(C)CC2CCC3C(C)(C(=O)O)CCCC3(C)C2=CC1=O (stereo unspecified) was tested, and the Potency was “inactive”.
In the case of O=C(O)c1cccc(CN2C(=O)/C(=C(\c3ccccc3)c3ccc(Cl)cc3)c3ccccc32)c1, the Potency is reported as “inactive”.
C=C1CCC2C(C)(C)CC(O)CC2(C)C1CCC(C)CC(=O)O (stereo unspecified) was tested, and the Potency was “inactive”.
For C=CC(C)(C)C12Nc3c(ccc4c3OC(C)(C)C=C4)C1(O)CC1C(=O)N3CCCC3C(=O)N12 (stereo unspecified), the Potency was “inactive”.
CC(=O)O[C@@H]1C=C2[C@H](CC[C@@]3(C)[C@@]2(O)CC[C@H]2Cc4c([nH]c5ccccc45)[C@@]23C)O[C@@H]1C(C)(C)O was tested, and the Potency was “inactive”.
C/C(=C\CC/C(C)=C/CC[C@]1(C)CCc2cc(O)cc(C)c2O1)CC/C=C(\C)C(=O)O was tested, and the Potency was “inactive”.
With CCc1nn(CCO)c(CC)c1Oc1cc(C#N)cc(C#N)c1 the Potency was “inactive”.
With CC1(C)CC[C@]2(C(=O)O[C@@H]3O[C@H](CO[C@@H]4O[C@H](CO[C@@H]5O[C@H](CO)[C@H](O)[C@H](O)[C@H]5O)[C@@H](O)[C@H](O)[C@H]4O)[C@@H](O)[C@H](O[C@@H]4O[C@H](CO)[C@@H](O)[C@H](O)[C@H]4O)[C@H]3O)[C@H](O)C[C@]3(C)C(=CCC4[C@@]5(C)CC[C@H](O[C@@H]6OC[C@@H](O)[C@H](O)[C@H]6O)[C@@](C)(C(=O)O)C5CC[C@]43C)[C@@H]2C1 (stereo partly specified) the activity, negative = inhibition was -3.7% [at 11.6 µM].
In the case of CC1(C)C[C@H]2C=C(C=O)[C@]3(C(=O)O)C[C@]3(C)[C@H]2C1, the Potency is reported as “inactive”.
In the case of COc1cc(C)c(C(=O)OC2C(C)OC(OC3CCC(C)C4C3C=C(C)C3/C(C)=C\CC/C(C)=C/C5(C)C=C(C(=O)O)C(C)CC56OC(=O)/C(=C(\O)C34C)C6=O)C(O)C2O)c(OC)c1 (stereo unspecified), the activity, negative = inhibition is reported as 4.78% [at 11.6 µM].
C=C(C)[C@@H]1CC[C@]2(C)CC[C@]3(C)C(CCC4[C@@]5(C)CC[C@H](O)C(C)(C)C5CC[C@]43C)C12 (stereo partly specified) was tested, and the Potency was “inactive”.
For CC1(C(=O)O)CCCC2(C)C3CCC4CC3(CCC12)CC4C(=O)O (stereo unspecified), the Potency was “inactive”.
With COc1cccc(CNc2ccc(S(=O)(=O)Nc3nc4ccccc4s3)cc2)c1O the Potency was “inactive”.
For C=C[C@]1(C)C[C@@H](OC(=O)CSC2C[C@H]3CC[C@@H](C2)N3C)[C@]2(C)[C@H](C)CC[C@]3(CCC(=O)[C@H]32)[C@@H](C)[C@@H]1O (stereo partly specified), the Potency was “inactive”.
With COc1cccc(OC)c1-c1cc(C(=O)N[C@@H](CC(C)C)C(=O)O)nn1-c1ccnc2cc(Cl)ccc12 the Potency was “inactive”.
CCC(C)/C=C(C)/C=C/C(=O)C1CCC(O)C(C)(O)C1=O (stereo unspecified) was tested, and the Potency was “inactive”.
